This is an account of results in PubChem BioAssay (NCATS).

For test [1], the target named is Cellular tumor antigen p53 (Homo sapiens) (UniProt P04637). The test can be described thus: Primary qHTS for small molecule compounds that upregulate eGFP-tagged delta133p53alpha (in N-terminal) cells. (AID 2060322). Further: nearly all actives have a fitted effect of over 75% in size. Further: potency means the concentration at half of the fitted maximal effect.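 On activation: cells pre-induced with doxycycline then dosed without doxycycline; series mostly up to about 56 µM; 0% = DMSO vehicle and 100% = reference activator.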 As to conditions: NCI-H358 eGFP-delta133p53alpha fluorescence, 24 h; activation: stronger effect = higher value. A digest of the protocol: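 NCI-H358 cells pre-induced 24 h with 10 ng/ml doxycycline for eGFP-delta133p53alpha, plated dox-free and exposed 24 h at 37C to titrated compounds. Fixed, Hoechst-stained; gated GFP peak intensity by laser scanning cytometry, normalized to DMSO (0%) and 57.5 uM 5-azacytidine (100%).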
Cellular tumor antigen p53 (Homo sapiens), sequence (P04637 whole entry, looked up): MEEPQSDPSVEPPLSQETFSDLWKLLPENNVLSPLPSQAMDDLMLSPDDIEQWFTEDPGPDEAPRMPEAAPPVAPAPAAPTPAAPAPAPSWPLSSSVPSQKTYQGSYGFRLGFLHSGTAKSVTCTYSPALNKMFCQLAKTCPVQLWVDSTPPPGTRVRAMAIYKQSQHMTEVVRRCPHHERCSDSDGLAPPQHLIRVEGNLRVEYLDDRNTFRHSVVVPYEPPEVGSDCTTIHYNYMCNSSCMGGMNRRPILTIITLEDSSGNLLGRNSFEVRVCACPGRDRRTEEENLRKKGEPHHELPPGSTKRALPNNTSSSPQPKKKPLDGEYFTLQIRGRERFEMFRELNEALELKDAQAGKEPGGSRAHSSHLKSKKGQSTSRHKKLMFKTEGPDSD

Test [2] has as its target Aldehyde dehydrogenase, mitochondrial (Homo sapiens) (UniProt P05091). The experiment in a line: qHTS for Inhibitors of the Aldehyde Dehydrogenase Family (ALDH2) Primary screen (AID 2061308).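 Further: plate controls were vehicle for no effect and reference inhibitor for full effect; nearly all actives have a fitted effect of over 55% in size.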
For test [3], the target named is Retinaldehyde dehydrogenase 3 (Homo sapiens) (UniProt P47895). The test can be described thus: qHTS for Inhibitors of the Aldehyde Dehydrogenase Family (ALDH1A3) Primary screen (AID 2061315).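 Further: plate controls were DMSO vehicle for no effect and reference inhibitor for full effect.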

Several values for one entry are separate records, joined by “and”; a condition that tells them apart may be missing. Identical values can stand only once. Inconclusive results are not listed. Values without a mark were called inactive. Activity calls are given as the source filed them. The call rests on the fitted dose curve; in most records, active means well fitted curve in the direction sought with a large enough effect; inconclusive means small, poorly fitted or top-dose-only effect, or another doubt; inactive means no such curve, though single readings can be large; an effect the other way counts as inactive or inconclusive.

For `COc1cc(C(=O)OC(COCCC(C)C)CN2CCOCC2)cc(OC)c1OC` (configuration not stated), the activation in test [1] was 14.3%. Also, the Potency entry in test [2] and in test [3] was “inactive” throughout.
As to `C=CC1(C)CC(O)C2(CCC3C(C)(C(=O)O)CCCC3(C)C2=O)C1` (configuration not stated), the activation in test [1] was -2.29%. Further, the Potency result in test [2] and in test [3] was “inactive” throughout.
For the molecule `CCOc1nc2cccc(C(=O)O)c2n1Cc1ccc(-c2ccccc2-c2nn[nH]n2)cc1`, the activation in test [1] is -1.69% and 19.6%. The Potency result in test [2] and in test [3] was “inactive” in each case.
Regarding `CCC(C)/C=C(C)/C=C/C1=CC2=C(Cl)C(=O)C(C)(O)C(=O)C2(O)C(OC)O1` (configuration not stated), the activation in test [1] is 28.2%. Also, the Potency result in test [2] and in test [3] was “inactive” throughout.
Consider `C=C1CCC2C(C)(C(=O)O)CCCC2(C)C1CCC(C)CC(=O)O` (configuration not stated), for which the activation in test [1] was -3.57%. Besides, the Potency entry in test [2] and in test [3] was “inactive” in each case.
Turning to `CC(=O)NC1CC(=O)C23C(=O)NC(Cc4c[nH]c5ccccc45)C2C(C)=C(C)C(O)C3/C=C/CC(C)/C=C(/C)C(O)C1O` (configuration not stated), the activation in test [1] was 8.93%. Further, the Potency result in test [2] and in test [3] was “inactive” in each case.
`C=CC(C)(C)O[C@@H]1O[C@H](CO[C@@H]2OC[C@](O)(CO)[C@H]2O)[C@@H](O)[C@H](O)[C@H]1O`: the activation in test [1] is -18.3%. Also, the Potency entry in test [2] and in test [3] was “inactive” in each case.
For `O=C(O)/C=C/c1ccc(O[C@@H]2O[C@H](CO)[C@@H](O)[C@H](O)[C@H]2O)cc1`, in test [1], the activation was -3.82%. For the same molecule, the Potency entry in test [2] and in test [3] was “inactive” each time.
As for `C[C@@H]1O[C@@H](OC[C@H]2O[C@@H](OCCc3ccccc3)[C@H](O)[C@@H](O)[C@@H]2O)[C@H](O)[C@H](O)[C@H]1O`, the activation in test [1] is -8.4%. For the same molecule, the Potency result in test [2] and in test [3] was “inactive” each time.
Consider `CC/C=C\CC1C(=O)C=CC1(CCCCC1CCC(=O)O1)OC(C)=O` (configuration not stated), for which the activation in test [1] is 9.92%. Further, the Potency entry in test [2] and in test [3] was “inactive” each time.
For `C[C@@H](Nc1cc(NS(=O)(=O)N2CCC2)nc(SCc2cccc(F)c2F)n1)[C@@H](O)CO`, the activation in test [1] is -20.5%. The Potency entry in test [2] and in test [3] was “inactive” each time.
As to `COC(=O)C1C(c2ccc(O)cc2)C(C(=O)O)C1c1ccc(O)cc1` (configuration not stated), in test [1], the activation is -18.3%. Moreover, the Potency entry in test [2] and in test [3] was “inactive” throughout.
Consider `CC1=CC(=O)CC(C)(C)[C@@]1(O)/C=C/C(C)O[C@@H]1O[C@H](CO)[C@@H](O)[C@H](O)[C@H]1O` (some centres not stated), for which, in test [1], the activation was 15.3%. The Potency entry in test [2] and in test [3] was “inactive” throughout.
With `Cc1ccccc1-n1c([C@H](C)Nc2nc(N)nc3nc[nH]c23)nc2cccc(C)c2c1=O`, the activation in test [1] was -15.2%. For the same molecule, the Potency result in test [2] and in test [3] was “inactive” in each case.
`C/C=C(\C)C(=O)O[C@@H]1CC2[C@@H](CC=C3C[C@@H](O[C@H]4C[C@H](OC)[C@H](O[C@H]5C[C@H](OC)[C@H](O[C@H]6C[C@H](OC)[C@H](O[C@H]7C[C@@H](OC)[C@H](O[C@@H]8O[C@H](CO)[C@@H](O)[C@H](O)[C@H]8O)[C@@H](C)O7)[C@@H](C)O6)[C@@H](C)O5)[C@@H](C)O4)CC[C@@]32C)[C@@]2(O)CC[C@H](C(C)=O)[C@@]12C` (some centres not stated): the activation in test [1] was -9.92%. Besides, the results for the activity change, negative = inhibition in test [2] and in test [3] were 15.2% [at 11.2 µM] and -14.5% [at 11.2 µM], respectively.
In the case of `CCN1CCN(Cc2ccc(-c3cc4c(NC(C)c5ccccc5)ncnc4[nH]3)cc2)CC1` (configuration not stated), the Potency in test [1] is 26.9 µM (active). For the same molecule, the Potency result in test [2] and in test [3] was “inactive” each time.
Turning to `C=C(C)[C@@H]1CC[C@]2(C(=O)O)CC[C@]3(C)C(CCC4[C@@]5(C)C[C@@H](O)[C@H](O)C(C)(C)C5CC[C@]43C)C12` (some centres not stated), the activation in test [1] is -10.7%. In addition, the Potency result in test [2] and in test [3] was “inactive” each time.
Regarding `CC1=CC(=O)C2(OC3OC(C)C(O)C(OC(=O)/C=C/c4ccccc4)C3O)C=COC(OC3OC(CO)C(O)C(O)C3O)C12` (configuration not stated), the activation in test [1] was -13.7%. For the same molecule, the Potency result in test [2] and in test [3] was “inactive” in each case.
As to `CC1(C)C2CC(OC3OC(COC4OCC(O)(CO)C4O)C(O)C(O)C3O)C1(C)CC2O` (configuration not stated), in test [1], the activation is 1.79%. Also, the Potency result in test [2] and in test [3] was “inactive” throughout.
Take `CC1=C(CCC(C)CC(=O)O)[C@@]2(C)CCCC(C)(C)C2CC1=O` (some centres not stated): the activation in test [1] is -29.5%. Moreover, the Potency entry in test [2] and in test [3] was “inactive” each time.
In the case of `CCC[C@@H]1C[C@@H](C(=O)N[C@@H]([C@H]2O[C@H](SC)[C@H](OP(=O)(O)O)[C@@H](O)[C@H]2O)[C@H](C)Cl)N(C)C1`, in test [1], the activation is 13.4%. Moreover, the Potency entry in test [2] and in test [3] was “inactive” each time.
For the molecule `C=C1[C@H]2CC[C@]3(O)[C@@](CC[C@@H]4[C@](C)(C(=O)O)CCC[C@]43C)(C2)[C@H]1OC(=O)/C(C)=C\C`, in test [1], the activation was 15.2%. The Potency entry in test [2] and in test [3] was “inactive” throughout.
For the molecule `CC1(C=O)CC[C@]2(C(=O)O[C@@H]3O[C@H](CO)[C@@H](O)[C@H](O)[C@H]3O)CC[C@]3(C)C(=CCC4[C@@]5(C)C[C@H](O)[C@H](O[C@@H]6OC[C@@H](O)[C@H](O)[C@H]6O)[C@@](C)(CO)C5CC[C@]43C)C2C1` (some centres not stated), the activation in test [1] is 6.87%. Further, the Potency entry in test [2] and in test [3] was “inactive” in each case.
As to `Cc1cc(CO)c(O)c(C(=O)CC2CC(=O)NC(=O)C2)c1`, the activation in test [1] is -5.34%. The Potency result in test [2] and in test [3] was “inactive” in each case.
